Screening data: PubChem, The Scripps Research Institute Molecular Screening Center
pPAFAH FP inh: pPAFAH (human) enzyme inhibition | inhibition, % at 3.39 µM | Q13093 | recombinant pPAFAH, FP-rhodamine probe fluorescence polarization | 330,000 tested, 1.5% active;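 active = inhibition above the mean inhibition across the screen plus 3 SD, cut at about 25% in these data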;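 note: inhibitors block binding of the rhodamine activity-based probe so polarization drops; 0% = enzyme with DMSO and 100% = wells lacking pPAFAH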
Target sequence (Q13093 whole entry, looked up): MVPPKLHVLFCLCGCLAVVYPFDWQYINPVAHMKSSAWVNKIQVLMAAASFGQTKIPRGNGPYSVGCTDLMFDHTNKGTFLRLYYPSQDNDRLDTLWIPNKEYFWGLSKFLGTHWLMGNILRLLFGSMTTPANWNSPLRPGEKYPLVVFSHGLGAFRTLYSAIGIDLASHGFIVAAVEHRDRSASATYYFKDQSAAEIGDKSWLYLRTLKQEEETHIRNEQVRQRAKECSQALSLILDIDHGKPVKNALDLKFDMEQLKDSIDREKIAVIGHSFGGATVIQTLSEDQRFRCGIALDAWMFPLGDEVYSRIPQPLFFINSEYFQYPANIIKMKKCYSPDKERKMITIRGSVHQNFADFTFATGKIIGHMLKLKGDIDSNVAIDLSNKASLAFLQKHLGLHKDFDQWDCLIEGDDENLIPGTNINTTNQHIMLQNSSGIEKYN
Fam108B counter: blocks mouse Fam108B hydrolase in RBBP9 counter-screen; recombinant Fam108B, FP-Rh probe fluorescence polarization; AID 1947; 300,000 tested, 0.33% active; inhibition, % at 9.51 µM;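 active = inhibition above the screen mean inhibition plus 3 SD, computed separately per campaign, cut at about 18% in these data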;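 note: inhibitors lower polarization as less probe binds the enzyme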
PAFAH1B3 FP inh: inhibitors of human PAFAH1B3. Q15102. recombinant PAFAH1B3, FP-rhodamine probe, fluorescence polarization. inhibition, % at 3.39 µM. 340,000 tested, 0.28% active;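 active = inhibition above the screen-wide average of all tested compounds plus 3 SD, cut at about 25% in these data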;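 note: 0% = enzyme with DMSO only and 100% = wells lacking PAFAH1B3 protein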
PME-1 primary: PME-1 (human) inhibition; Q9Y570; recombinant PME-1, FP-Rh probe fluorescence polarization; inhibition, % at 5.9 µM; 320,000 tested, 0.53% active; AID 2130;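 active = inhibition above the campaign mean of all compounds plus 3 SD, cut at about 26% in these data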;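 note: competitive labeling of PME-1 active site by serine hydrolase directed probe; 0% = PME-1 with DMSO and 100% = wells lacking PME-1 enzyme; inhibitors block probe labeling so polarization falls and inhibition rises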
PAFAH1B2 FP inh: inhibitors of human PAFAH1B2; inhibition, % at 3.39 µM; recombinant PAFAH1B2, FP-rhodamine activity probe, fluorescence polarization; P68402; 340,000 tested, 1.2% active;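 active = inhibition above the mean of all tested compounds plus 3 SD, cut at about 24% in these data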;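 note: 0% = enzyme with DMSO and 100% = wells lacking PAFAH1B2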
PAFAH2 inh: PAFAH2 (human) inhibition; Q99487; recombinant PAFAH2, FP-rhodamine activity probe, fluorescence polarization; inhibition, % at 3.39 µM; 340,000 tested, 0.99% active; AID 492956;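 active = inhibition above the mean over all tested compounds plus 3 SD, cut at about 30% in these data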;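 note: inhibitors block probe labeling of enzyme so polarization drops; 0% = enzyme with DMSO and 100% = wells lacking PAFAH2 protein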
Fam108b inh conf: Fam108b (mouse) hydrolase inhibition, confirmation assay | recombinant Fam108b, FP-Rh probe fluorescence polarization | 930 tested, 44% active | shares compounds with Fam108B counter | AID 1978 | inhibition, % at 9.51 µM;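 active = inhibition above a limit from the primary screen, the mean over all compounds plus 3 SD, cut at about 19% in these data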;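 note: 0% = median of active Fam108b wells and 100% = catalytically dead S170A mutant; inhibitors free the probe so polarization falls as inhibition rises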
pPAFAH confirm: pPAFAH (human) inhibition, confirmed; shares compounds with pPAFAH FP inh; recombinant pPAFAH, FP-Rh probe fluorescence polarization; inhibition, % at 3.39 µM; 2,300 tested, 72% active; AID 463230;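 active = mean inhibition of the triplicate above the hit cutoff set for the earlier primary screen, cut at about 25% in these data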;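 note: 0% = enzyme with DMSO and 100% = wells lacking pPAFAH enzyme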
* = called active by the depositor. Shown are actives, neighbours in structure and some others; about 2.8% of the full set was active somewhere.

How did CN1/C(=C\C=C2/C(=O)Oc3ccccc3C2=O)C(C)(C)c2ccccc21 do in these assays?
pPAFAH FP inh: 35*; Fam108B counter: 139*; PME-1 primary: -186; Fam108b inh conf: -132; pPAFAH confirm: -60

How did N#C/C(=C/c1ccc(O)c(O)c1)c1nc2ccccc2[nH]1 do in these assays?
pPAFAH FP inh: 63*; Fam108B counter: 27*; PAFAH1B3 FP inh: 58*; PME-1 primary: 29*; PAFAH1B2 FP inh: 45*; PAFAH2 inh: 62*; Fam108b inh conf: 29*; pPAFAH confirm: 79*

What do the screens show for `O=[N+]([O-])c1ccc(N/N=C/c2cccc(O)c2O)cc1`?
pPAFAH FP inh: 60*; Fam108B counter: 19*; PAFAH1B3 FP inh: 31*; PME-1 primary: 33*; PAFAH1B2 FP inh: 11; PAFAH2 inh: 5; Fam108b inh conf: 93*; pPAFAH confirm: 56*

Results for CCN(CC)c1ccc(/C=N/NC(=O)c2cccc(S(=O)(=O)Nc3ccccc3OC)c2)c(O)c1 ?
pPAFAH FP inh: 48*; Fam108B counter: 58*; PAFAH1B3 FP inh: 18; PME-1 primary: 45*; PAFAH1B2 FP inh: 15; PAFAH2 inh: 9; Fam108b inh conf: 7; pPAFAH confirm: 65*

Results for O=C(COc1ccccc1C(=O)N/N=C\c1ccc(O)c(O)c1)N/N=C/c1ccc(O)c(O)c1 ?
pPAFAH FP inh: 62*; Fam108B counter: 35*; PAFAH1B3 FP inh: 0; PME-1 primary: 35*; PAFAH1B2 FP inh: 12; PAFAH2 inh: 42*; Fam108b inh conf: 2; pPAFAH confirm: 80*

How did O=C1C=C(c2cc3ccccc3o2)C[C@@H](c2ccc(F)cc2)C1 do in these assays?
pPAFAH FP inh: 1; PAFAH1B3 FP inh: 18; PME-1 primary: -1; PAFAH1B2 FP inh: 0; PAFAH2 inh: -10

Results for O=C1c2cc(CO)cc(O)c2C(=O)c2c(O[C@@H]3OC(CO)[C@@H](O)[C@@H](O)[C@@H]3O)cccc21 (some centres undefined) ?
pPAFAH FP inh: 2; Fam108B counter: 0; PAFAH1B3 FP inh: 9; PME-1 primary: 2; PAFAH1B2 FP inh: 1; PAFAH2 inh: -2

How did Oc1ccc(/C=N/Nc2ccnc3cc(Cl)ccc23)c(O)c1O do in these assays?
pPAFAH FP inh: 44*; Fam108B counter: 30*; PAFAH1B3 FP inh: 48*; PME-1 primary: 32*; PAFAH1B2 FP inh: 37*; PAFAH2 inh: 35*; Fam108b inh conf: 93*; pPAFAH confirm: 57*

Results for C=CCN(c1ccccc1)S(=O)(=O)c1ccc2c(c1)N(C(C)=O)CCO2 ?
pPAFAH FP inh: -1; Fam108B counter: -2; PAFAH1B3 FP inh: 3; PME-1 primary: 0; PAFAH1B2 FP inh: 11; PAFAH2 inh: -1

How did O=C(NCCC(=O)N1CCCC(C(F)(F)F)C1)c1ccccc1Cl (centres undefined) do in these assays?
pPAFAH FP inh: 1; Fam108B counter: 1; PAFAH1B3 FP inh: 7; PME-1 primary: 1; PAFAH1B2 FP inh: 5; PAFAH2 inh: -1

How did O=C(O)c1ccc(N/N=C/c2ccc(-c3ccc(Cl)cc3Cl)o2)cc1 do in these assays?
pPAFAH FP inh: 51*; Fam108B counter: 28*; PAFAH1B3 FP inh: 11; PME-1 primary: 64*; PAFAH1B2 FP inh: 11; PAFAH2 inh: 21; Fam108b inh conf: 23*; pPAFAH confirm: 47*

How did CC(CCC(=O)NN)C1CCC2C3CCC4CC(O)CCC4(C)C3CCC12C (centres undefined) do in these assays?
PAFAH1B3 FP inh: -5; PAFAH1B2 FP inh: -1; PAFAH2 inh: 5

How did O=S(=O)(Cc1ccccc1)CS(=O)(=O)Cc1ccccc1 do in these assays?
PAFAH1B3 FP inh: 0; PAFAH1B2 FP inh: 0; PAFAH2 inh: 2

Results for N#C/C(=N\Nc1cccc([N+](=O)[O-])c1)C(=O)c1ccc(Br)cc1 ?
pPAFAH FP inh: 60*; Fam108B counter: 27*; PAFAH1B3 FP inh: 24; PME-1 primary: 29*; PAFAH1B2 FP inh: 14; PAFAH2 inh: 35*; Fam108b inh conf: 26*; pPAFAH confirm: 61*
